From PubChem BioAssay AID1159580 (chemical genetic matrix, 2015)
The campaign covered roughly 5,500 compounds. About 2,000 (36%) were called active. Not shown: some 18% with an inconclusive outcome. Rule as the data show it: active = normalized growth mostly below about 0.91 (no sharp cut-off); inconclusive = no clear call, values can overlap the other calls; inactive = mostly above about 0.92. The list shows a part of the results.

Experiment: chemical genetic growth profiling, strain panel (AID 1159580);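 also: tested at 20 µM; growth read once vehicle control cultures reached saturation at 30 °C; 1 = growth at the plate median or of vehicle wells; lower values mean less growth of the strain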
Conditions: growth OD
[1] = S. cerevisiae deletion strains, locus YHR030C, strain SLT2, stronger effect = lower value

Measured: normalized growth

CC(C)(C)OC(=O)N1CCN(Cc2ccccc2)CC1
inactive: S. cerevisiae deletion strains, locus YAL013W, strain DEP1, stronger effect = lower value 1 | S. cerevisiae deletion strains, locus YBR229C, strain ROT2, stronger effect = lower value 1 | S. cerevisiae deletion strains, locus YDL101C, strain DUN1, stronger effect = lower value 1.02 | S. cerevisiae deletion strains, locus YDR150W, strain NUM1, stronger effect = lower value 1.03 | S. cerevisiae deletion strains, locus YEL061C, strain CIN8, stronger effect = lower value 0.98 | S. cerevisiae deletion strains, locus YGR078C, strain PAC10, stronger effect = lower value 0.999 | S. cerevisiae deletion strains, locus YGR229C, strain SMI1, stronger effect = lower value 1.02 | [1] 1.08 | S. cerevisiae deletion strains, locus YHR087W, strain rtc3, stronger effect = lower value 0.991 | S. cerevisiae deletion strains, locus YJR043C, strain POL32, stronger effect = lower value 0.998 | S. cerevisiae deletion strains, locus YJR075W, strain HOC1, stronger effect = lower value 1 | S. cerevisiae deletion strains, locus YKL190W, strain CNB1, stronger effect = lower value 1.01 | S. cerevisiae deletion strains, locus YLR039C, strain RIC1, stronger effect = lower value 0.967 | S. cerevisiae deletion strains, locus YLR058C, strain SHM2 (second series), stronger effect = lower value 0.986 | S. cerevisiae deletion strains, locus YLR085C, strain ARP6, stronger effect = lower value 0.997 | S. cerevisiae deletion strains, locus YLR262C, strain YPT6, stronger effect = lower value 1.04 | S. cerevisiae deletion strains, locus YML094W, strain GIM5, stronger effect = lower value 0.989 | S. cerevisiae deletion strains, locus YMR219W, strain ESC1, stronger effect = lower value 0.994 | S. cerevisiae deletion strains, locus YMR263W, strain SAP30, stronger effect = lower value 1.01 | S. cerevisiae deletion strains, locus YNL153C, strain GIM3, stronger effect = lower value 1 | S. cerevisiae deletion strains, locus YNL298W, strain CLA4 (second series), stronger effect = lower value 1.01 | S. cerevisiae deletion strains, locus YNL322C, strain KRE1, stronger effect = lower value 1 | S. cerevisiae deletion strains, locus YNR030W, strain Alg12, stronger effect = lower value 0.992 | S. cerevisiae deletion strains, locus YOL006C, strain TOP1, stronger effect = lower value 1.08 | S. cerevisiae deletion strains, locus YPL055C, strain LGE1, stronger effect = lower value 1.03 | S. cerevisiae deletion strains, locus YPL241C, strain CIN2, stronger effect = lower value 1.01 | S. cerevisiae deletion strains, locus YPR135W, strain CTF4, stronger effect = lower value 1.04 | S. cerevisiae strains, strain wild type, stronger effect = lower value 1.02

CN1CCN(C(c2ccccc2)c2ccc(Cl)cc2)CC1 (stereo unspecified)
inactive: [1] 0.974 | S. cerevisiae deletion strains, locus YHR079C, strain IRE1, stronger effect = lower value 0.986 | S. cerevisiae deletion strains, locus YJL095W, strain BCK1, stronger effect = lower value 0.974 | S. cerevisiae deletion strains, locus YJR066W, strain TOR1, stronger effect = lower value 0.979 | S. cerevisiae deletion strains, locus YLR113W, strain HOG1, stronger effect = lower value 0.962 | S. cerevisiae deletion strains, locus YNL183C, strain NPR1, stronger effect = lower value 0.914 | S. cerevisiae deletion strains, locus YOR231W, strain MKK1, stronger effect = lower value 0.981 | S. cerevisiae deletion strains, locus YPL256C, strain CLN2, stronger effect = lower value 0.951
